In PubChem BioAssay (NCATS):
Results filed as inconclusive are left out. Calls of active or inactive are those of the source. The call rests on the fitted dose curve; in most records, active means well fitted curve in the direction sought with a large enough effect; inconclusive means small, poorly fitted or top-dose-only effect, or another doubt; inactive means no such curve, though single readings can be large; an effect the other way counts as inactive or inconclusive.

Experiments:
[1] = qHTS of pediatric cancer cell lines to identify multiple opportunities for drug repurposing: Primary screen for TC32 cells (AID 1347089); settings: TC32 Ewing sarcoma viability, CellTiter-Glo luminescence, 48 h; series mostly up to 45.8 µM; further: nearly all actives have a fitted effect of over 60% in size
How it was run: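 Luminescent ATP read-out (CellTiter-Glo) of metabolically active TC32 cells after 48 h exposure. Concentration-response curves came from 11-point (MIPE, 0.78 nM–46 µM) or 8-point (NPC, 0.59 nM–46 µM) primary titrations; follow-up used 11 points.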

[2] = qHTS of pediatric cancer cell lines to identify multiple opportunities for drug repurposing: Primary screen for A673 cells (AID 1347092); settings: A673 Ewing sarcoma viability, CellTiter-Glo ATP luminescence, 48 h; series mostly up to 46 µM; further: nearly all actives have a fitted effect of over 45% in size
How it was run: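 Cell viability of A673 measured by CellTiter-Glo ATP luminescence after 48 hours compound exposure. Dilution series spanned 0.78 nM to 46 µM (MIPE, 11-point) or 0.59 nM to 46 µM (NPC, 8-point); bortezomib 2.3 uM positive control.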

[3] = qHTS of pediatric cancer cell lines to identify multiple opportunities for drug repurposing: Primary screen for SK-N-MC cells (AID 1347093); settings: SK-N-MC viability, CellTiter-Glo luminescence, 48 h; series mostly up to 46 µM
How it was run: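 Metabolically active cells were quantified by ATP-dependent luminescence (CellTiter-Glo, 15 min at room temperature) following 48 h treatment. Cells had been plated at 500-1,000 per well and settled for 5 h beforehand.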

[4] = qHTS of pediatric cancer cell lines to identify multiple opportunities for drug repurposing: Primary screen for NB-EBc1 cells (AID 1347095); settings: NB-EBc1 neuroblastoma viability, CellTiter-Glo luminescence, 48 h; series mostly up to 46 µM
How it was run: (§1)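 ATP-based luminescence (CellTiter-Glo) quantifies viability after a 48-hour exposure. Compounds are dosed across 8 or 11 final concentrations; DMSO and 2.3 µM bortezomib serve as controls.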

[5] = qHTS of pediatric cancer cell lines to identify multiple opportunities for drug repurposing: Primary screen for DAOY cells (AID 1347090); settings: DAOY medulloblastoma viability, CellTiter-Glo luminescence, 48 h; series mostly up to 46 µM; further: nearly all actives have a fitted effect of over 55% in size
How it was run: (§2)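 Cell viability, CellTiter-Glo luminescence; 500-1,000 cells/well, 8- or 11-point titration, 48 h compound exposure at 37 degrees C, 5% CO2. Controls: DMSO neutral, bortezomib 2.3 µM final as positive.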

[6] = qHTS of pediatric cancer cell lines to identify multiple opportunities for drug repurposing: Primary screen for SJ-GBM2 cells (AID 1347091); settings: SJ-GBM2 viability, CellTiter-Glo luminescence, 48 h; series mostly up to 46 µM
How it was run: as §2

[7] = qHTS of pediatric cancer cell lines to identify multiple opportunities for drug repurposing: Primary screen for BT-37 cells (AID 1347094); settings: BT-37 viability, CellTiter-Glo luminescence, 48 h; series mostly up to 57.3 µM
How it was run: as §1

Measured: Potency
Potency means the concentration at half of the fitted maximal effect.

Cc1cc(Nc2nc(N[C@@H](C)c3ccc(F)cc3)c(C#N)cc2F)n[nH]1
active: [1] 2.62 µM | [2] 1.18 µM | [3] 0.743 µM | [4] 0.662 µM

CC1COC2(CCN(c3nc(=O)c4cc(C(F)(F)F)cc([N+](=O)[O-])c4s3)CC2)O1 (stereo not drawn)
not listed: [1]
inactive: all other assays above

O=C(O)c1ccc2cc(-c3ccc(O)c(C45CC6CC(CC(C6)C4)C5)c3)ccc2c1
active: [5] 0.469 µM | [6] 0.148 µM | [2] 2.35 µM | [3] 0.372 µM | [7] 0.863 µM | [4] 0.209 µM

CN[C@H]1CCc2cc(OC)c(OC)c(OC)c2-c2ccc(OC)c(=O)cc21
active: [1] 0.037 µM | [3] 0.0026 µM | [7] 0.0061 µM | [4] 0.001 µM

CN1CC[C@@H](c2c(O)cc(O)c3c(=O)cc(-c4ccccc4Cl)oc23)[C@@H](O)C1
active: [5] 0.187 µM | [6] 0.0526 µM | [2] 0.0935 µM | [3] 0.118 µM | [7] 0.109 µM | [4] 0.0743 µM

COc1ccc(C=Cc2cc(OC)c(OC)c(OC)c2)cc1O
active: [5] 0.001 µM | [6] 0.001 µM | [2] 0.001 µM | [3] 0.001 µM | [7] 0.0137 µM | [4] 0.001 µM

Cc1coc2c1C(=O)C(=O)c1c-2ccc2c1CCCC2(C)C
inactive: [1]
active: [6] 5.9 µM | [3] 8.33 µM | [7] 21.7 µM | [4] 8.33 µM

COc1ccc(OC)c(-c2nnc3ccc(-c4ccc(OC)c(O[C@@H]5CCOC5)c4)nn23)c1
inactive: [1] | [4]
active: [2] 14.8 µM | [3] 18.7 µM | [7] 27.3 µM

COc1ccc(-n2nc(C(N)=O)c3c2C(=O)N(c2ccc(N4CCCCC4=O)cc2)CC3)cc1
inactive: [1] | [3] | [4]
active: [2] 9.35 µM | [7] 12.2 µM

CN1CCC(CNc2ccc3ncc(-c4cccc(OC(F)(F)F)c4)n3n2)CC1
inactive: [1]
active: [2] 14.8 µM | [3] 4.18 µM | [7] 21.7 µM | [4] 18.7 µM

Cc1nc2ccc(CN(C)c3ccc(C(=O)N[C@@H](CCC(=O)O)C(=O)O)s3)cc2c(=O)[nH]1
active: [1] 0.131 µM | [3] 0.0105 µM | [4] 0.0422 µM

CC(C)Nc1cc(C(F)(F)F)cc2nc(NC(=O)c3cccnc3)nn12
active: [3] 16.6 µM
inactive: [1] | [7] | [4]

O=C(c1ccc(Nc2nccc(-c3cc4ccccc4s3)n2)cc1)N1CCC(N2CCCC2)CC1
active: [5] 23.5 µM | [6] 13.2 µM | [2] 7.43 µM | [3] 5.26 µM | [7] 24.3 µM | [4] 23.5 µM

O=C(Nc1cn[nH]c1-c1nc2ccc(CN3CCOCC3)cc2[nH]1)NC1CC1
active: [5] 3.72 µM | [6] 0.59 µM | [2] 1.48 µM | [3] 0.059 µM | [7] 12.2 µM | [4] 1.48 µM

CC(C)(C)c1cc(NC(=O)Nc2ccc(-c3cn4c(n3)sc3cc(OCCN5CCOCC5)ccc34)cc2)no1
active: [6] 14.8 µM | [3] 0.743 µM | [4] 16.6 µM
inactive: [1]

CCN1CCN(Cc2ccc(-c3cc4c(N[C@H](C)c5ccccc5)ncnc4[nH]3)cc2)CC1
active: [5] 0.001 µM | [6] 0.332 µM | [2] 0.001 µM | [3] 0.001 µM | [7] 0.153 µM | [4] 0.0469 µM

Cc1nc(Nc2n[nH]c3c2CN(C(=O)N[C@H](CN(C)C)c2ccccc2)C3(C)C)c2sccc2n1
active: [5] 11.8 µM | [6] 1.05 µM | [2] 0.0148 µM | [3] 0.0332 µM | [7] 0.611 µM | [4] 10.5 µM

Cn1c2ccccc2c2c3c(c4c5ccccc5n(CCC#N)c4c21)CNC3=O
active: [5] 5.9 µM | [6] 0.59 µM | [3] 0.148 µM | [7] 7.69 µM | [4] 0.418 µM

CC(=O)OCC(=O)[C@@]1(O)[C@H](C)C[C@H]2[C@@H]3C=C(C)C4=Cc5c(cnn5-c5ccccc5)C[C@]4(C)[C@@H]3[C@@H](O)C[C@@]21C
active: [5] 11.8 µM | [6] 5.26 µM | [2] 2.96 µM | [3] 1.18 µM | [7] 19.3 µM | [4] 3.72 µM

O=C(O)CO.[NH2-].[NH2-].[Pt+2]
inactive: [5] | [3] | [7] | [4]

CC(=O)SC[C@@H](C)C(=O)N1CCC[C@H]1C(=O)N[C@@H](Cc1ccccc1)C(=O)O
not listed: [1] | [6]
inactive: all other assays above

C1Cc2[nH]nc(-c3nn[nH]n3)c2C1
not listed: [1] | [3]
inactive: all other assays above

COc1cc2c(cc1-c1c(C)noc1C)ncc1[nH]c(=O)n([C@H](C)c3ccccn3)c12
active: [5] 18.7 µM | [6] 16.6 µM | [2] 4.69 µM | [3] 1.18 µM | [7] 17.2 µM | [4] 16.6 µM

CCc1cc2c(cc1N1CCC(N3CCOCC3)CC1)C(C)(C)c1[nH]c3cc(C#N)ccc3c1C2=O
inactive: [5] | [6] | [2] | [7]

COc1cc(OC2CCN(C)CC2)ccc1Nc1ncc2c(n1)n(C1CCCC1)c(=O)n2C
active: [5] 23.5 µM | [6] 16.6 µM | [3] 3.32 µM | [4] 8.33 µM

CC(C)(C)c1cnc(CSc2cnc(NC(=O)C3CCNCC3)s2)o1
active: [5] 0.935 µM | [6] 0.187 µM | [3] 0.332 µM | [7] 0.385 µM | [4] 0.935 µM

NC(=O)c1c(OCc2c(F)cc(Br)cc2F)nsc1NC(=O)NCCCCN1CCCC1
active: [5] 23.5 µM | [2] 18.7 µM | [3] 16.6 µM | [7] 24.3 µM | [4] 2.64 µM

CN(C1CCc2c(c3ccccc3n2CC(=O)O)C1)S(=O)(=O)c1ccc(F)cc1 (stereo not drawn)
active: [5] 5.9 µM | [3] 0.935 µM

CNC(=O)CN1CCC(Oc2cc3c(Nc4cccc(Cl)c4F)ncnc3cc2OC)CC1
active: [5] 0.0093 µM | [6] 0.001 µM | [3] 0.0053 µM | [7] 0.001 µM | [4] 0.0066 µM

Nc1nc(Nc2ccc(S(N)(=O)=O)cc2)nn1C(=O)c1c(F)cccc1F
active: [5] 11.8 µM | [6] 3.72 µM | [2] 2.96 µM | [3] 3.32 µM | [7] 15.3 µM | [4] 5.26 µM

Cc1cc(Nc2cc(CN3CCOCC3)c3nc(C)c(Cc4ccc(Cl)cc4F)n3n2)n[nH]1
active: [5] 23.5 µM | [6] 23.5 µM | [4] 4.18 µM

COc1ccc2c(OCc3nnc4ccc(-c5ccccc5)nn34)ccnc2c1
not listed: [1] | [6]
inactive: all other assays above

N#CCNC(=O)c1ccc(-c2ccnc(Nc3ccc(N4CCOCC4)cc3)n2)cc1
active: [5] 14.8 µM | [2] 7.43 µM | [3] 4.69 µM | [7] 21.7 µM

CN(C)CC=CC(=O)Nc1cc2c(Nc3ccc(F)c(Cl)c3)ncnc2cc1O[C@H]1CCOC1
active: [5] 5.9 µM | [6] 3.72 µM | [2] 3.72 µM | [3] 1.66 µM | [7] 21.7 µM | [4] 9.35 µM

Cn1cc(-c2ccncc2)c(-c2ccc(OCc3ccc4ccccc4n3)cc2)n1
active: [5] 4.69 µM | [2] 3.72 µM | [3] 9.35 µM

CC(C)(C)c1cc(C(C)(C)C)c(NC(=O)c2c[nH]c3ccccc3c2=O)cc1O
inactive: [5] | [2] | [7] | [4]

COc1ccc2c(c1)CC[C@@H](CN(C)CC(=O)O)[C@H]2c1ccccc1
active: [5] 2.96 µM | [2] 1.87 µM | [3] 1.18 µM | [7] 6.11 µM | [4] 0.662 µM

NCC(=O)Nc1ccc(-n2nc(C(F)(F)F)cc2-c2ccc3c(ccc4ccccc43)c2)cc1
active: [5] 23.5 µM | [2] 23.5 µM | [3] 0.0372 µM | [7] 24.3 µM | [4] 0.833 µM

COC(=O)[C@]12CCC(C)(C)C[C@@H]1[C@@H]1C(=O)C=C3[C@@]4(C)C=C(C#N)C(=O)C(C)(C)[C@@H]4CC[C@@]3(C)[C@]1(C)CC2
active: [5] 0.59 µM | [3] 0.372 µM | [7] 0.685 µM | [4] 0.264 µM

c1cc(-c2cnn3cc(-c4ccc(OCCN5CCCCC5)cc4)cnc23)ccn1
active: [5] 18.7 µM | [2] 4.69 µM | [3] 9.35 µM | [7] 17.2 µM | [4] 23.5 µM

O=C(Nc1cc(C(F)(F)F)cc(C(F)(F)F)c1)c1cc(Cl)ccc1O
active: [5] 0.59 µM | [6] 0.235 µM | [3] 0.469 µM | [7] 0.968 µM | [4] 0.296 µM

OCc1ccc(-c2ccc(-c3ccc(CO)s3)o2)s1
inactive: [7]
active: [5] 9.35 µM | [6] 16.6 µM | [2] 0.148 µM | [4] 14.8 µM
